# Measured values taken from PubChem BioAssay (Tox21).
# Inconclusive results are not listed. Active and inactive are the calls of the source. The call rests on the fitted dose curve; in most records, active means well fitted activation curve with a large enough effect in the repeat runs; inconclusive means weak or mixed curves; inactive means no such curve, though single readings can be large or run the other way.
# Assay: qHTS assay for small molecules that induce genotoxicity in human embryonic kidney cells expressing luciferase-tagged ATAD5 (AID 651632); further: nearly all actives have a fitted effect of over 15% in size
# Settings: HEK293T ATAD5-luciferase induction, 16 h; series mostly up to 83.3 µM; activation: at the top concentration
# Procedure, shortened: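 Quantitative HTS in HEK293T expressing luciferase-tagged ATAD5, whose levels rise upon DNA damage. Exposure ran 16 hr at 37C and 5% CO2, with luminescence read 30 min after Amplite addition at room temperature.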
# On the % scale 0 is the no-effect control and ±100 the full control effect; potency means the concentration at half of the fitted maximal effect.
Structure (SMILES),activation,Potency
CCCCCC(O)/C=C/C=O (centres undefined),3.5% (inactive),–
O=C(Cn1c(=O)sc2ccc(Cl)cc21)N1CCN(CCO)CC1,0.826% (inactive),–
COc1ccc2c(c1)OC(C)(C)C(c1ccccc1)C2c1ccc(OCCN2CCCC2)cc1 (centres undefined),-13.8% (inactive),–
CCCCCCOc1ccc(C(=N)N(CCCC)CCCC)c2ccccc12,-12% (inactive),–
C[C@H](N)C(=O)N[C@@H](C)P(=O)(O)O,0.249% (inactive),–
OC[C@H]1OC([S-])[C@H](O)[C@@H](O)[C@@H]1O.[Au+] (some centres undefined),2.24% (inactive),–
CC[C@@H](C(=O)[C@@H](C)[C@@H](O)[C@H](C)[C@@H]1O[C@@H]([C@@H](CC)C(=O)O)CC[C@@H]1C)[C@H]1O[C@]2(C=C[C@@H](O)[C@]3(CC[C@@](C)([C@H]4CC[C@](O)(CC)[C@H](C)O4)O3)O2)[C@H](C)C[C@@H]1C,-9.34% (inactive),–
C=C1CC[C@H](O)CC1=C/C=C1\CCC[C@]2(C)[C@@H]([C@H](C)CCCC(C)(C)O)CC[C@@H]12,-6.17% (inactive),–
O=C(COc1ccc(Cl)cc1)OCCNC12CC3CC(CC(C3)C1)C2,0.545% (inactive),–
CCOC(=O)Oc1c(OC)cc(C(=O)O[C@@H]2C[C@@H]3CN4CCc5c([nH]c6cc(OC)ccc56)[C@H]4C[C@@H]3[C@H](C(=O)OC)[C@H]2OC)cc1OC,-16.4% [at 39.1 µM] (inactive),–
Nc1nc2[nH]cc(CCc3ccc(C(=O)N[C@@H](CCC(=O)O)C(=O)O)cc3)c2c(=O)[nH]1,4.63% (inactive),–
CC(CC(c1ccccc1)c1ccccc1)NC(C)(C)C (centres undefined),-6.66% (inactive),–
NC[C@@H]1O[C@H](O[C@H]2[C@@H](O)[C@H](O[C@@H]3[C@@H](O)[C@H](N)C[C@H](N)[C@H]3O[C@H]3O[C@H](CN)[C@@H](O)[C@H](O)[C@H]3N)O[C@@H]2CO)[C@H](N)[C@@H](O)[C@@H]1O,2.38% (inactive),–
OC1OC[C@@H](O)[C@H](O)[C@@H]1O (some centres undefined),-0.258% (inactive),–
CCN(CC)c1ccc(C(=C2C=CC(=[N+](CC)CC)C=C2)c2ccccc2)cc1,–,2.37 µM (active)
CC(CCc1ccc(O)cc1)NCC(O)c1ccc(O)cc1 (centres undefined),1.98% (inactive),–
CC(=O)Nc1c(I)c(C(=O)O)c(I)c(N(C)C(C)=O)c1I,1.06% (inactive),–
C[C@]12C=CC(=O)N[C@@H]1CC[C@@H]1[C@@H]2CC[C@]2(C)[C@@H](C(=O)Nc3cc(C(F)(F)F)ccc3C(F)(F)F)CC[C@@H]12,4.53% (inactive),–
CCC(Oc1ccccc1)C(=O)N[C@@H]1C(=O)N2[C@@H]1SC(C)(C)[C@@H]2C(=O)O (some centres undefined),1.1% (inactive),–
COc1c(O[C@@H]2O[C@H](CO)[C@@H](O)[C@H](O)[C@H]2O)cc2c(c1OC)-c1ccc(SC)c(=O)cc1[C@@H](NC(C)=O)CC2,1.15% [at 39.1 µM] (inactive),–

Structure (SMILES),activation,Potency
CC[C@@H]1/C=C(\C)C[C@H](C)C[C@H](OC)[C@H]2O[C@@](O)(C(=O)C(=O)N3CCCC[C@H]3C(=O)O[C@H](/C(C)=C/[C@@H]3CC[C@@H](Cl)[C@H](OC)C3)[C@H](C)[C@@H](O)CC1=O)[C@H](C)C[C@@H]2OC,-2.46% (inactive),–
C[C@H](O)[C@H](O)[C@H]1CNc2nc(N)[nH]c(=O)c2N1,2.05% (inactive),–
COc1ccc(C[C@H](N)C(=O)N[C@H]2[C@@H](O)[C@H](n3cnc4c(N(C)C)ncnc43)O[C@@H]2CO)cc1,–,1.06 µM (active)
O=C(NNCNNC(=O)c1ccncc1)c1ccncc1,0.859% (inactive),–
CC(O)[C@H]1CC[C@H]2[C@@H]3CC[C@@H]4C[C@@H](O)CC[C@]4(C)[C@H]3CC[C@]12C (some centres undefined),2.05% (inactive),–
CCCCc1cc2c(=O)c(C(=O)OC)c[nH]c2cc1OCc1ccccc1,3.73% (inactive),–
C=C[C@]1(C)C[C@@H](OC(=O)CSCCN(CC)CC)[C@]2(C)[C@H](C)CC[C@]3(CCC(=O)[C@H]32)[C@@H](C)[C@@H]1O,1.46% (inactive),–
CCCCCCCCCCCCCCCCCC(=O)OCC(C)O (centres undefined),0.379% (inactive),–
CCCCC[C@H](O)/C=C/[C@@H]1[C@H]2C/C(=C/CCCC(=O)O)O[C@H]2C[C@H]1O,1.47% (inactive),–
CCOC(=O)[C@@H](N)CS,-5.14% (inactive),–
CC1(C)S[C@@H]2[C@H](NC(=O)C(N)c3ccccc3)C(=O)N2[C@H]1C(=O)OC1OC(=O)c2ccccc21 (some centres undefined),1.81% [at 39.1 µM] (inactive),–
CN1CCc2c(c3ccccc3n2Cc2ccccc2)C1,-2.41% [at 39.1 µM] (inactive),–
CN(C)CCOc1ccccc1Cc1ccccc1 (tested in a mixture with another compound),1.59% (inactive),–
CCOC(=O)c1c[nH]c2cc(OCC(C)C)c(OCC(C)C)cc2c1=O,0.875% (inactive),–
CN(CCO)CC(O)Cn1cnc2c1c(=O)n(C)c(=O)n2C (centres undefined) (tested in a mixture with another compound),-1.73% (inactive),–
FCOC(C(F)(F)F)C(F)(F)F,0.85% (inactive),–
CCN(CC)CCOc1ccc2nc(N(C)C)sc2c1,4.58% (inactive),–
COc1cc(-c2ccc(-[n+]3nc(-c4ccccc4)nn3-c3ccc([N+](=O)[O-])cc3)c(OC)c2)ccc1-[n+]1nc(-c2ccccc2)nn1-c1ccc([N+](=O)[O-])cc1,–,5.96 µM (active)
COC(=O)[C@H]1[C@H]2C[C@@H]3c4[nH]c5ccccc5c4CCN3C[C@H]2C[C@@H](OC(=O)c2cc(OC)c(OC)c(OC)c2)[C@@H]1OC,–,inactive
